# Screening data from PubChem.
# ERb SRC1 inh – blocks coactivator binding to human estrogen receptor beta; AID 633; TR-FRET ER-beta LBD / SRC1-Cy5 peptide binding; receptor agonist-loaded with 1 µM estradiol; hit rate 1.3% among 86,000; inhibition, % at 25.6 µM; Q92731;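 active = compounds whose percent inhibition of the receptor-coactivator binding signal exceeds about 50% in the single-dose screen, limit read from the data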
# PTPN22 act – LYP (human) phosphatase activation. hit rate 0.11% among 96,000. Q9Y2R2. recombinant LYP, DiFMUP fluorescence; 0 = plate median, 100 = signal doubled. activation, % at 2 µM. AID 697;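 active = activation at 2 µM above a set limit, the mean plus 5 SD, cut at about 37% in these data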
# Target sequence (Q9Y2R2 whole entry, looked up): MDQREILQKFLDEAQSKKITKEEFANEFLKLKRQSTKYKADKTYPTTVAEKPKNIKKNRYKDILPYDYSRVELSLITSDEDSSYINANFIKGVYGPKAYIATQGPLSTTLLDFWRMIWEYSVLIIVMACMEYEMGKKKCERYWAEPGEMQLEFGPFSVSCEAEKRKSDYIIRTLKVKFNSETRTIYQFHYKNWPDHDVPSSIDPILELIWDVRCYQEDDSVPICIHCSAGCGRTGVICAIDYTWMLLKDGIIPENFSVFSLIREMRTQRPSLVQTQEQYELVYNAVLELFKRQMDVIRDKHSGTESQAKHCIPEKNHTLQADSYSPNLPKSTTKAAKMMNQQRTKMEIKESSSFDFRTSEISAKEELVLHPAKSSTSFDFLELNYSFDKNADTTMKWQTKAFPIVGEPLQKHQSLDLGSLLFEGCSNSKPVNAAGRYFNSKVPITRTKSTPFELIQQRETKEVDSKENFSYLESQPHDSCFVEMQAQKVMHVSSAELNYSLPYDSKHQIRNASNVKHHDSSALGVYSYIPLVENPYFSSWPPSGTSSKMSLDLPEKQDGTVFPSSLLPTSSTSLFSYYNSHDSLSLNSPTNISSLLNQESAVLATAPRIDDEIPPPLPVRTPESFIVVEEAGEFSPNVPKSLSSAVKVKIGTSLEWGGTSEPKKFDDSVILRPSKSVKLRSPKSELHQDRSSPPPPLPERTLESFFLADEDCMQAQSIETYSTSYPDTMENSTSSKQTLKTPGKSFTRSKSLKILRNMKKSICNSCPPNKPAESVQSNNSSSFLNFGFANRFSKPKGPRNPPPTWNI
# PTPN22 inh 2 – inhibitors of human LYP (PTPN22) phosphatase; recombinant LYP catalytic domain, DiFMUP fluorescence; inhibition, % at 2 µM; hit rate 0.21% among 96,000; AID 640;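 active = inhibition at 2 µM at or above a set limit, the screen mean plus 3 SD, cut at about 24% in these data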
# ERa SRC1 inh – ER-alpha (human) coactivator binding inhibition | P03372 | TR-FRET ER-alpha LBD / SRC-1 peptide, estradiol-bound | inhibition, % at 25.6 µM | hit rate 1.7% among 86,000 | AID 629; in the data active = inhibition above about 50%
# ERa coact pot – enhances coactivator binding to human estrogen receptor alpha | TR-FRET ERalpha-LBD/SRC-Cy5 coactivator binding, 2 h; 100 = basal binding, no effect | coactivator binding (% of control), % at 25.6 µM | hit rate 1.3% among 86,000; in the data active = activity above about 200%;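 note: binding measured in presence of low estradiol as agonist stimulus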
# FAK inh – FAK (human) kinase inhibition | Q05397 | biochemical FAK kinase activity assay | inhibition, %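 (tested at 7 µM)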 | hit rate 0.84% among 97,000
# FAK inh conf – FAK (human) inhibition confirmed | inhibition, % at 7 µM | FAK kinase biochemical inhibition assay | shares compounds with FAK inh | hit rate 28% among 750
# Hits are given with their value; – = inactive; · = no result shown; [ ] = dose if it differs, or a comment. Hits are enriched below; roughly 3.4% of the tested compounds scored in any of these assays. Cut-off read from the data, not from the text of the source, unless noted: active = inhibition above about 19%; inactive = the rest.
SMILES,ERb SRC1 inh,PTPN22 act,PTPN22 inh 2,ERa SRC1 inh,ERa coact pot,FAK inh,FAK inh conf
CCOC(=O)C1=C(C)NC2=C(C(=O)CCC2)C1c1cccs1 (configuration not stated),–,–,–,–,–,–,·
Cc1ccc2nsnc2c1S(=O)(=O)Nc1cccc2nsnc12,–,–,–,–,–,71.0,47.7
CCCCCn1c(CCCNC(=O)CC)nc2ccccc21,–,·,·,–,–,·,·
Cc1ccc(CNc2ccc(O)cc2)cc1,65[fluorescence artefact?],–,–,–,–,52,–
COCc1cc(C)nc2sc(C(=O)OC)c(N)c12,·,–,–,·,·,–,·
COc1ccc(N2Cc3cccc(C(=O)N4CCN(C(=O)c5ccco5)CC4)c3C2=O)cc1,68,–,–,71,–,49,–
CCOC(=O)c1ccc(Nc2nc(-c3cccnc3)nc3ccccc23)cc1,·,–,–,·,·,22,–
N#Cc1c(NC(=O)CSc2ncnc3sccc23)oc(-c2ccco2)c1-c1ccco1,73.3[fluorescence artefact?],–,–,90.4[fluorescence artefact?],–,21.8,–
CC(C)NC(=O)CCNC(=O)c1ccc(F)cc1,–,–,–,–,–,–,·
CCOC(=O)c1sc2c(c1C)C(c1cccs1)C1=C(CCCC1=O)N2 (configuration not stated),–,–,–,–,–,24,19
C=CCn1c2ccccc2c2nnc(SC(CC)C(=O)Nc3sc4c(c3C#N)CCCC4)nc21 (configuration not stated),·,–,–,·,·,–,·
CC(=O)c1ccc(NCC(=O)N2CCN(c3ccccc3)CC2)cc1,56.6,–,–,85.0,–,19.8,19.2
O=C(ONc1ccc(N=NC(=O)c2ccccc2O)cc1)c1ccccc1,–,–,–,–,–,80,22
COC(=O)c1ccccc1NC(=O)CSCC(=O)Nc1ccc(F)cc1,·,–,–,·,·,–,·
O=C(Cc1ccccc1[N+](=O)[O-])NCc1ccccc1Cl,·,–,–,·,·,–,·
COc1ccc([N+](=O)[O-])cc1COc1cc(C)cc2oc(=O)cc(-c3ccccc3)c12,·,–,–,·,·,26.5,21.8
COc1cc(-c2cc(OC)c3c(C)oc(C)c3c(=O)c2)ccc1O,–,–,–,–,–,20,–
COc1ccc(CC(=O)OCC(=O)NC(=O)NC2CCCCC2)cc1,–,–,–,–,–,–,·
COc1ccc2c(c1)CCc1c(C(=O)Nc3ccn(Cc4ccc(C)cc4)n3)noc1-2,–,–,–,–,–,26,–
CN(C)CCN1CCc2ccccc21,55[fluorescence artefact?],–,–,–,–,32,45
Cn1c(SCC(=O)Nc2ccc3nc(SCC(=O)N4CCCC4)sc3c2)nnc1-c1ccc(N)cc1,·,–,–,·,·,31,32
CC(C)Cn1[nH]c2c3c(ccc2c1=O)C(=O)c1ccccc1C3=O,·,–,–,·,·,27.1,–
CCN(CCO)c1nc(SC)nc2c1sc1nc(-c3ccco3)c3c(c12)CCC3,·,–,–,·,·,72.3,–
COc1cc(C2CC(=O)c3cnc(N4CCN(Cc5ccccc5)CC4)nc3C2)cc(OC)c1OC (configuration not stated),–,–,–,–,–,19,–
COc1cc(/C=N\NC(=O)c2sc(N)nc2C)cc(OC)c1OC,·,–,–,·,·,–,·
SMILES,ERb SRC1 inh,PTPN22 act,PTPN22 inh 2,ERa SRC1 inh,ERa coact pot,FAK inh,FAK inh conf
CCCN1CCCc2cc(CN)ccc21,54[fluorescence artefact?],–,–,–,–,24,–
O=C(N/N=C/c1ccc2ccccc2c1)c1ccc(COc2ccc3c(c2)CCC3)o1,·,–,33,·,·,33,24
Cn1cc(C(=O)NC2CCCCCCC2)c(=O)c2cc(S(=O)(=O)N3CCCC3)ccc21,–,·,·,–,–,·,·
CCC(=O)Nc1nonc1-c1nc2ccccc2n1Cc1ccccc1,–,–,–,–,–,–,·
CCOC(=O)c1c(NC(=O)c2ccco2)n(C2CCCCC2)c2nc3ccccc3nc12,–,–,–,–,–,–,·
O=C(Nc1cccnc1)c1ccccc1O,–,–,–,–,–,–,·
Cc1cc(C)n2nc(SCn3nnc4ccccc4c3=O)nc2n1,–,–,–,–,–,–,·
CCOC(=O)c1c(NC(=O)CSc2nc3c(c(=O)n(C)c(=O)n3C)n2CC)sc(C)c1C,–,·,·,–,–,·,·
COc1cccc(-n2nnnc2SCC(=O)Nc2ccc3c(c2)OCCO3)c1,·,–,–,·,·,–,·
CCCc1nc2n[nH]c(N)c2c2c1CCCC2,–,–,–,–,–,21,–
CN(CCC#N)CC(=O)Nc1ccc(NC(=O)CN(C)CCC#N)cc1,–,–,–,–,–,–,·
Cc1n[nH]c(C)c1-c1nc2ccccc2[nH]1,–,–,–,–,–,24,–
CC1CCCN(S(=O)(=O)c2ccc(S(=O)(=O)NC(C)c3cccs3)cc2)C1 (configuration not stated),·,–,–,·,·,–,·
COc1cccc(CSc2nc3sc(C)c(C)c3c(=O)n2Cc2ccco2)c1,–,–,–,–,–,–,·
CN(C)S(=O)(=O)Oc1ccsc1C(=O)Nc1cccc(Cl)c1,·,–,–,·,·,–,·
Cc1cc(C)cc(-n2c(C)cc(/C=N/NC(=O)c3cccc([N+](=O)[O-])c3C)c2C)c1,·,–,–,·,·,–,·
CCC(=O)Nc1nc2nc(-c3ccccc3)cc(-c3ccccc3)n2n1,·,–,–,·,·,24,–
O=C(CC1CCCC1)Nc1ccc2c(c1)CCC2,–,–,–,–,–,–,·
CCCCn1nnnc1NCc1ccc(N(CC)CC)cc1,–,–,–,–,–,–,·
COc1ccc(CCNS(=O)(=O)c2ccc3c(c2)n(C)c(=O)c(=O)n3C)cc1OC,·,–,–,·,·,–,·
O=S(=O)(NCc1csc(-c2ccccc2)n1)c1ccc(Cl)s1,–,·,·,–,–,·,·
CC(C)C(=O)NS(=O)(=O)c1ccc(N)cc1,–,–,–,–,–,–,·
Cc1ccc(-c2ccc(OCC(=O)N3CCOCC3)cc2)cc1,–,–,–,–,–,–,·
O=c1[nH]nnc2sc3c(c12)CCCC3,–,–,–,–,–,27,–
COC(=O)/C(=C/Nc1ccc(O)cc1)[N+](=O)[O-],–,–,–,–,–,38,–
SMILES,ERb SRC1 inh,PTPN22 act,PTPN22 inh 2,ERa SRC1 inh,ERa coact pot,FAK inh,FAK inh conf
COc1ccc(O)c(/C=N/NC(=O)c2ccc(OCc3cccc(Br)c3)cc2)c1,·,–,–,·,·,18.8,–
O=C(CSc1cccc(C(F)(F)F)c1)Nc1ccc(Cl)cc1Cl,·,–,–,·,·,–,·
CNC(=O)CN1C(=O)c2cccc3cccc1c23,–,–,–,–,–,–,·
COCCNC(=O)C(c1ccc(C)o1)N(C(=O)c1snc(C(N)=O)c1N)c1cccc(C)c1 (configuration not stated),–,–,–,–,–,20.1,–
CCOc1cccc(CNc2ccc(O)cc2)c1OCc1ccc(Cl)cc1Cl,·,–,–,·,·,29,–
COc1ccc(-n2c(NC(=O)c3ccco3)c(C#N)c3nc4ccccc4nc32)cc1,·,–,–,·,·,21,–
CCc1nc(SCC(=O)NNC(=O)C(C)C)c2ccccc2n1,·,·,·,·,·,42,–
O=c1cc(-c2cccc3ccccc23)[nH][nH]1,–,–,–,–,–,23,–
